Test results from ChEMBL document CHEMBL1157539, “Thousands of chemical starting points for antimalarial lead identification” (Nature, 2010).

These compounds were tested on Plasmodium falciparum (assay: GSK_TCMDC: Inhibition of Plasmodium falciparum 3D7 in whole red blood cells, using parasite LDH activity as an index of growth. Test compounds present at 2uM).
Type: functional

Q: How did the Inhibition turn out when `CCOc1cc(CC)ccc1C1CCN(CCN2CCC(NC(=O)c3ccc(-c4ccc(C#N)cc4)cc3)CC2)CC1` was run?
A: 100%

Q: With `CCNc1cc(C(=O)N[C@@H](Cc2ccoc2)[C@H](O)CNC(C)CCCC(C)C)cc(N2CCCCS2(=O)=O)c1.Cl` (stereo not given in full) as the compound, how does the Inhibition read?
A: 99%

Q: For `CCc1c(C)nc(-n2nc(C)cc2NC(=O)c2cccc3ccccc23)[nH]c1=O`, which Inhibition is on record?
A: 98%

Q: How did the Inhibition turn out when `CCCN(CCC)C(=O)c1cc(C(=O)N[C@@H](Cc2ccccc2)[C@H](O)CNC2CC2)cc(N2CCCCS2(=O)=O)c1` was run?
A: 100%

Q: `CN(C)CC(=O)NCC(NCCCNc1cc(=O)c2ccccc2[nH]1)c1cc(Br)cc(Br)c1` (stereo not given) was tested. Which Inhibition did it give?
A: 98%

Q: For `CC(C)C[C@H](NC(=O)c1cc2ccccc2s1)C(=O)N[C@H]1CCN(Cc2ccc(I)c(OC3CCN(C)C3)c2)C1.O=C(O)C(F)(F)F` (stereo not given in full), which Inhibition is on record?
A: 100%

Q: For `Cc1cccc(C(=O)Nc2ccnc(N3CCCN(Cc4cccc(O)c4)CC3)c2)c1.O=C(O)C(F)(F)F`, which Inhibition is on record?
A: 84%

Q: How did the Inhibition turn out when `CC(C(=O)NC1CCN(c2ccnc(Nc3ccc(F)cc3)n2)C1)c1ccc(Cl)cc1` (stereo not given) was run?
A: 95%

Q: For `COc1cc(F)c2ncc(Cl)c(CCN3CCC(NCc4ccc5c(c4)NC(=O)CS5)CC3)c2c1.Cl`, which Inhibition is on record?
A: 100%

Q: Which Inhibition does the source give for `Cl.O=C(Nc1ccc(Cl)c(Cl)c1)N1CCc2cc3nccc(N4CCN5CCC[C@H]5C4)c3cc21` here?
A: 100%

Q: With `COc1cc2c(cc1OC)C(c1ccc(Br)cc1)CN(C)CC2.Cl` (stereo not given) as the compound, how does the Inhibition read?
A: 86%

Q: For `O=C1COC2(CN1C1CCN(Cc3ccc(O)c(Cl)c3)C1)c1ccccc1-c1ccccc12.O=CO` (stereo not given), which Inhibition is on record?
A: 93%

Q: How did the Inhibition turn out when `O=c1ccc(-c2nc3cc(Cl)c(Cl)cc3n2Cc2ccc(Cl)cc2Cl)c[nH]1` was run?
A: 88%

Q: `CN(C)CCN(C)Cc1ccc(-c2ccc3c(Nc4ccc(Cl)cc4F)ccnc3c2)o1` was tested. Which Inhibition did it give?
A: 100%

Q: Which Inhibition does the source give for `CC(C)(C)Nc1nc(Nc2cccc([N+](=O)[O-])c2)nc(-n2ccnc2)n1` here?
A: 98%

Q: `COc1cc(OC)cc(-c2nn(-c3ccc([N+](=O)[O-])cc3Cl)c(=S)n2Cc2ccco2)c1` was tested. Which Inhibition did it give?
A: 100%

Q: With `Cc1cccc2nc(-c3ccc(-c4ccc(CN5CCCCC5)cc4)s3)[nH]c12.O=C(O)C(F)(F)F` as the compound, how does the Inhibition read?
A: 99%

Q: How did the Inhibition turn out when `Fc1cccc(-c2ccc3c(c2)CC(NCc2c[nH]c4cnccc24)C3)c1` (stereo not given) was run?
A: 100%

Q: With `CC(C)CCCC(C)(C)NC[C@@H](O)[C@H](Cc1ccccc1)NC(=O)c1cccc(OCC2CC2)c1` as the compound, how does the Inhibition read?
A: 96%

Q: `CN1CCCN(Cc2cccc(-c3ccc(CNC(=O)c4cccc(Cl)c4)c(F)c3)c2)CC1.O=C(O)C(F)(F)F` was tested. Which Inhibition did it give?
A: 96%

Q: For `Br.Cc1cc(C)c(C)c(OCCCON2C(=N)N=C(N)NC2(C)C)c1C`, which Inhibition is on record?
A: 94%

Q: `CCOc1ccc(NC(C)=O)c(O)c1` was tested. Which Inhibition did it give?
A: 96%

Q: For `O=C(/C=C/c1ccc(Cl)c(Cl)c1)NCC1CCN(Cc2ccc(O)cc2)CC1.O=C(O)C(F)(F)F`, which Inhibition is on record?
A: 98%

Q: `Br.C=CCc1cccc(OC)c1OCCCON1C(=N)N=C(N)NC1(C)C` was tested. Which Inhibition did it give?
A: 94%

Q: How did the Inhibition turn out when `Fc1ccc(-c2cncc(-c3ccc(F)cc3)n2)cc1` was run?
A: 99%

Q: How did the Inhibition turn out when `O=C(N[C@@H](Cc1ccccc1)C(=O)NC1CCCCC1)c1ccc(O)c(-c2cccc(C(F)(F)F)c2)c1` was run?
A: 96%

Q: With `CC(C)(CNC(=O)C1CCN(CCOCc2ccccc2)CC1)c1nc(-c2ccc(Cl)c(O)c2)c(-c2ccncc2)[nH]1.Cl` as the compound, how does the Inhibition read?
A: 100%

Q: For `CCOC(=O)c1ccc(NC(=O)c2ccccc2C(=O)O)cc1`, which Inhibition is on record?
A: 92%

Q: For `O=C(NCCN1CCN(S(=O)(=O)c2ccc(OC3CCNCC3)c(Br)c2)CC1)c1ccc(Cl)c(Cl)c1.O=C(O)C(F)(F)F`, which Inhibition is on record?
A: 89%

Q: How did the Inhibition turn out when `O=C(Cn1c(CCc2cccc(F)c2F)nc(=O)c2ccccc21)N(Cc1ccc(-c2ccc(C(F)(F)F)cc2)cc1)C1CCN(C2CCOCC2)CC1.O=C(O)C(O)C(O)C(=O)O` was run?
A: 100%

Q: For `Cc1ccc(O)cc1Nc1ccnc2cc(-c3cccc(CNCCS(C)(=O)=O)c3)ccc12`, which Inhibition is on record?
A: 99%

Q: With `O=C(O)C(F)(F)F.O=C1COC(c2ccccc2)(c2ccccc2)CN1CC1CCN(Cc2ccc(O)cc2Cl)C1` (stereo not given) as the compound, how does the Inhibition read?
A: 85%

Q: `O=C(C=Cc1ccc(Br)cc1)N1CCC(CCN2CCC(c3c[nH]c4ccccc34)CC2)CC1` was tested. Which Inhibition did it give?
A: 98%

Q: For `COc1ccc2nccc([C@@H](O)CN3CCC(NCc4cc5c(F)ccc(F)c5[nH]4)CC3)c2c1.O=C(O)C(=O)O`, which Inhibition is on record?
A: 100%

Q: Which Inhibition does the source give for `Cc1ccc(CNC(=O)[C@H](CCCN)Nc2nc(NCC3CCCCC3)ncc2C)cc1.O=C(O)C(F)(F)F` here?
A: 92%
